CHX counter – counter-screen hit for Shiga toxin inhibitors, cycloheximide; max response, %; hit rate 12% among 300,000; cell reporter, cycloheximide protein synthesis inhibition counterscreen; in the data active means max response mostly above about 13%, no sharp cut-off; inactive means mostly below about 14%; further: read at 38.3 µM for the half of the compounds with a filed dose; 0% is about no effect
Pf growth 96h – inhibits malaria parasite growth, 96 h; Potency, µM (highest dose often 28.7 µM), for the others: at the highest dose activity change, negative = inhibition, most hits filed as inhibitors; hit rate 6.9% among 320,000; P. falciparum luciferase reporter growth, 96 h; AID 504834; further: potency means the concentration at half of the fitted maximal effect; on the % scale 0 is the no-effect control and ±100 the full control effect
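Luminescence readout: decreased luciferase signal marks inhibited growth of reporter-expressing P. falciparum in infected red cells (2% hematocrit, 0.05% parasitemia final), exposed to compound two generations (96 h, 37 C, 5% CO2).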
NS1 function inh – inhibitors of influenza NS1 protein function. Potency, µM (series often up to 46.1 µM), for inactives: top-dose activity, positive = more growth. hit rate 0.4% among 270,000; calls by dose curve; further: potency means the concentration at half of the fitted maximal effect; actives are rising curves; nearly all actives have a fitted effect of over 50% in size
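Compounds were scored for reversing the slow growth caused by influenza A NS1 in S. cerevisiae, measured by optical density at 600 nm. Assay medium contained 2% galactose at pH 6.0; NS1-free yeast of the same strain were the positive control.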
Pf growth 48h – P. falciparum growth inhibition at 48 hours (one generation). P. falciparum luciferase growth in erythrocytes, 48 h. Potency, µM (series often up to 28.7 µM), for inactives: at the highest dose activity change, negative = inhibition, actives largely listed as inhibitors. hit rate 5.9% among 310,000; further: potency means the concentration at half of the fitted maximal effect; on the % scale 0 is the no-effect control and ±100 the full control effect
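Parasite viability was followed by luminescence of a genomically integrated firefly luciferase. Cultures held 0.1% parasitemia at 2% hematocrit (final), incubated under 5% CO2 at 37 C.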
Shiga inhibitor – blocks Shiga toxin action in Vero cells | Vero cells, Shiga toxin protein synthesis inhibition reporter | inhibition, % at 38.7 µM | hit rate 9.2% among 290,000 | AID 2315; in the data active means inhibition mostly above about 28%, no sharp cut-off; inactive means mostly below about 43%; further: 0% is about no effect
Starred values were filed as active, the others as inactive; i = inactive; ? = inconclusive; . = not tested or not shown; [ ] = dose if it differs, or a comment. This is a sample that favours compounds with a hit; in the whole collection about 21% have one here. Unless noted, the call rests on the fitted dose curve; in most records, active means well fitted inhibition curve with a large enough effect; inconclusive means small, poorly fitted or top-dose-only effect, or another doubt; inactive means no such curve, though single readings can be large or run the other way.

SMILES	CHX counter	Pf growth 96h	NS1 function inh	Pf growth 48h	Shiga inhibitor
C=CCN(CC=C)C(=S)Nc1ccc2nsnc2c1	26*	?	.	8.3µM*	60*
Cc1nc2ccc(NC(=O)N3CCCCC3)cc2s1	28*	.	-11%[9.22 µM]	31%	41*
O=C(NC1CC1)C1CCN(S(=O)(=O)c2cc(Cl)ccc2Cl)CC1	1	0.083µM*	1%	-4%	-20
O=C(NCCc1c[nH]c2ccccc12)c1ccc(F)cc1F	25*	94%	-15%	78%	116*
O=C(CSc1nc2ccccc2s1)N1c2ccccc2Sc2ccccc21	-3	84%	16%	?	4
CN(CC(=O)Nc1ccc(S(=O)(=O)N2CCCC2)cc1)Cc1c(F)cccc1Cl	11	13µM*	.	-21%	5
O=[N+]([O-])c1nn(-c2ccccc2)n(O)c1=NCCc1ccccc1	25*	-6%	-35%	4.1µM*	112*
CCCC(=O)Nc1ccc(C(=O)Nc2cccc(OC)c2)cc1	47*	85%	28%	91%	68*
CCOCCCNCC(=O)NCC1CCCCC1	-3	1%	-6%	4%	-5
N/C(=N\OC(=O)C(c1ccccc1)c1ccccc1)c1ccncc1	0	?	-9%	2.9µM*	-18
C/C(=N\NC(=O)c1ccccc1O)c1ccc(NC(=O)Cc2ccccc2)cc1	29*	0%	-13%	5%	41*
Cc1ccc(Cn2c(SCC(=O)NCC3CCCO3)nc3c2c(=O)n(C)c(=O)n3C)cc1 (configuration not stated)	-2	23%	3%	11%	4
COc1ccc(/C(O)=C2/C(=O)C(=O)N(CCN3CCOCC3)C2c2ccccn2)cc1OC (configuration not stated)	25*	2%	8%	4%	64*
COC(=O)c1nn(-c2ccc3c(c2)OCO3)cc1O	33*	i	-29%	127%	61
Cc1ccc(Cl)cc1C1=CC(=O)C[C@H](c2ccc(F)cc2)C1	.	?	.	-23%	.
Cc1cc(NC(=O)c2ccc([N+](=O)[O-])o2)ccc1NC(=O)c1ccco1	36*	-35%[1.15 µM]	.	8.3µM*	97*
CCn1c(SCC(=O)Nc2nc(C)cs2)nnc1-c1ccncc1	-4	?	-1%	35%	-7
Cc1cc(Cl)c(S(=O)(=O)N2CCN(c3ccc(F)cc3)CC2)cc1OCC(=O)NC1CCCCC1	-3	6.6µM*	17%	.	-12
Cc1ccc2nc(N(CCCN(C)C)C(=O)c3cc4ccccc4oc3=O)sc2c1	18	10µM*	5%	?	21
Cc1ccccc1-n1ncc2c1CC(C)(C)CC2NC(=O)C1=CC(=O)CC(C)(C)O1 (configuration not stated)	-2	9.3µM*	3%	?	-6
COc1ccc(CNC(=O)c2cc(COc3c(F)cccc3F)on2)cc1OC	0	?	0%	?	5
CC(C)(C)c1ccc(O)c(/C=N\O)c1	18*	.	-24%	59%	53*
COC(=O)c1c(NC(=O)/C=C/c2ccc3c(c2)OCO3)sc(C)c1C	5	0%	3%	4%	21
O=C(c1ccc(S(=O)(=O)N2CCCC2)cc1)N1CCCc2ccccc21	2	-7%	-54%	34%	30
CCc1ccc(NC(=O)C(C)OC(=O)CCC(=O)c2cccs2)cc1 (configuration not stated)	-1	61%	-26%	40%	14
SMILES	CHX counter	Pf growth 96h	NS1 function inh	Pf growth 48h	Shiga inhibitor
C/C(O)=C\c1nc2ccccc2oc1=O	25*	?	-87%	?	47*
COc1ccc(-c2cnc3ccccc3n2)cc1NC(=O)CNC(=O)c1ccccc1	36*	?	-3%	11%	36
CCS(=O)(=O)Nc1ccc(C2=NN(C(=O)c3ccco3)C(c3ccc(C)cc3)C2)cc1 (configuration not stated)	13	?	?	10µM*	-17
Cc1ccc(-c2nnc(CCC(=O)NCc3csc(C)n3)o2)s1	8	19%	-1%	9%	38
COc1cccc([C@@H]2Oc3ccc(OC)cc3C(=O)[C@H]2OC(=O)Nc2cc(OC)c(OC)c(OC)c2)c1	11*	2%	6%	?	45*
CNCC(=O)N1CCN(c2ncc(C(F)(F)F)cc2Cl)CC1	0	34%	.	?	-10
Cc1cc(N2CCN(c3ccc(F)cc3)CC2)nc2cc(O)ccc12	-8	7.4µM*	-12%	.	-2
CCc1ccccc1Nc1nn2c(=O)c3ccc(C(=O)NCc4cccs4)cc3nc2s1	.	8.3µM*	.	9.3µM*	.
CCn1cc(C(=O)O)c(=O)c2cnc(N3CCN(C(=S)Nc4ccccc4Cl)CC3)nc21	2	0.83µM*	-2%	0.37µM*	17
C=C(Cl)COc1ccc2c(CCCC)cc(=O)oc2c1	25*	.	-74%	-23%	64
CCCCc1cc(=O)oc2cc(C)cc(OCC(=O)NCc3ccccn3)c12	-4	2.6µM*	-1%	2.9µM*	6
CCc1cccc(N=c2c([N+](=O)[O-])nn(-c3ccc(Cl)cc3)n2O)c1	2	.	-2%	?	21
COc1cc(-c2nc3n(c(=O)c2C#N)CCS3)cc(OC)c1OC	-3	0.66µM*	12%	?	-16
COc1ccc(NC(=O)Cc2coc3cc(C)ccc23)cc1S(=O)(=O)N1CCOCC1	2	70%	7%	-8%	-4
COc1cccc(NC(=O)CNC(=O)Cn2cnc3sc(C)c(C)c3c2=O)c1	0	5%	6%	27%	16
CC(C)NC(=O)c1cc(-c2cccs2)on1	31*	.	5%	137%	57*
O=C(NC(=S)N1CCN(c2nc(-c3ccccc3)cs2)CC1)c1cccnc1	-3	?	17%	10µM*	-3
Nc1[nH]ncc1S(=O)(=O)c1ccccc1	-5	30%	8%	1%	15
CCOc1ccc(NC(=O)Nc2cccs2)cc1	47*	?	-53%	.	61*
COc1ccc(CNC(=O)C2CCN(C(=O)[C@@H]3Cc4ccccc4CN3)CC2)cc1	-7	73%	19%	6%	24
CCCNC(=O)Cc1ncn[nH]1	-3	.	6%	39%	-13
Cc1cc(C(=O)N/N=C/c2ccc([N+](=O)[O-])s2)n[nH]1	17*	2.1µM*	-38%	?	28
CCOC(=O)CN1C(=O)CN(c2ccc(C)c(C)c2)C1=O	6	?	5%	26%	-7
COc1cccc(NC(=O)/C=C/c2ccccc2[N+](=O)[O-])c1	61*	?	-41%	168%	74*
Cc1ccc(-c2n[nH]c(=O)c3ccccc23)cc1S(=O)(=O)NCC1CCCO1 (configuration not stated)	-6	?	-1%	-10%	4
c1ccc(-c2csc(-c3ccncc3)n2)cc1	31*	?	-11%	?	55*
O=C(Nc1ccc(S(=O)(=O)NC2CCCCC2)cc1)c1ccco1	1	?	4%	?	-6
O=S1(=O)C[C@H]2NC(=S)N(c3ccccc3)[C@H]2C1	-4	-2%	2%	8%	-4
CCCc1ccc2oc(C(=O)N(C)CCn3ccnc3C)c(C)c2c1	13*	65%	24%	-1%	20*

Source: PubChem
